HP1b chromo inh: blocks HP1-beta chromodomain binding to methylated histone tails; P83916; AlphaScreen HP1-beta / biotin-H3K9me3 peptide binding; Potency, µM (titrated, usually from 114 µM), actives largely listed as inhibitors; 390,000 tested, 0.56% active; AID 540317; also: nearly all actives have a fitted effect of over 70% in size
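HP1-beta protein (50 nM final) preincubated 30 min at room temperature with biotinylated H3(1-18)K9me3 peptide (50 nM) in PBS pH 7.4, 0.01% Tween-20, then compound added for 30 min. AlphaScreen streptavidin donor/nickel chelate acceptor beads (10 ug/mL final), 30 min dark, luminescence read.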
Sfp PPTase inh: inhibitors of Bacillus subtilis Sfp phosphopantetheinyl transferase; 310,000 tested, 3.5% active; Q9F4F7; Potency, µM, usual class: inhibitors; Biochemical Sfp PPTase activity, qHTS;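 also: the enzyme is Sfp with the accession as filed and its product quenches rhodamine fluorescence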
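Step 1, compound plus 15 nM Sfp-PPTase, 15 min, room temperature. Step 2, add rhodamine-CoA (5 uM) and BHQ-2-YbbR (12.5 uM). Step 3, read 525/598 nm fluorescence at 0 and 30 min.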
G9a inh: blocks human histone lysine methyltransferase G9a | Potency, µM (series often up to 102 µM), usual class: inhibitors | 350,000 tested, 8.8% active | Q96KQ7 | AID 504332 | G9a H3K9 monomethylation, AlphaScreen, 2 h; also: nearly all actives have a fitted effect of over 75% in size
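Compounds were preincubated with 20 nM G9a for 15 min, after which biotinylated H3K9 peptide (500 nM) and SAM (20 uM) started a 2 h room-temperature reaction. Monomethylated product was quantified by antibody-based AlphaScreen chemiluminescence.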
JMJD2A Tudor: blocks the human JMJD2A Tudor domain; AlphaScreen JMJD2A-Tudor / H3K4me3 peptide binding; 390,000 tested, 4.4% active; Potency, µM (titrated, usually from 114 µM), hits mostly inhibitors; O75164; also: nearly all actives have a fitted effect of over 50% in size
BAZ2B inh: BAZ2B (human) inhibition. 360,000 tested, 4.4% active. Potency, µM (highest dose often 114 µM), usual class: inhibitors. AID 504333. AlphaScreen BAZ2B-H3K14Ac peptide displacement; also: nearly all actives have a fitted effect of over 60% in size
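In this displacement format the biotinylated H3(5-23) peptide acetylated at Lys14 serves as ligand at 50 nM, with BAZ2B at 50 nM in PBS pH 7.4 containing 0.01% Tween-20. Donor and acceptor beads are 10 ug/mL final.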
L3MBTL1 inh: L3MBTL1 (human) inhibition; Q9Y468; AlphaScreen L3MBTL1–H3K9me1 peptide binding; Potency, µM (titrated, usually from 57.1 µM), actives largely listed as inhibitors; 230,000 tested, 0.66% active; also: nearly all actives have a fitted effect of over 60% in size
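AlphaScreen assay: L3MBTL1 (50 nM final) was preincubated 30 min at room temperature with biotinylated H3(1-15)K9me1 peptide (75 nM final), then 30 min with library compounds; streptavidin donor and nickel chelate acceptor beads (10 ug/mL final) added, 30 min dark.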
Numbers stand for hits; - = inactive; ? = inconclusive; . = no result shown; ! = repeats disagree; [ ] = dose if it differs, or a comment. Rows were chosen to be rich in hits. Some 12% of all compounds tested hit in one or more screens of this group. Calls follow the shape of the dose curve; as a rule, active = well fitted curve in the direction sought with a large enough effect; inconclusive = small, poorly fitted or top-dose-only effect, or another doubt; inactive = no such curve, though single readings can be large; an effect the other way counts as inactive or inconclusive.

SMILES | HP1b chromo inh | Sfp PPTase inh | G9a inh | JMJD2A Tudor | BAZ2B inh | L3MBTL1 inh
CCOc1ccc(N2C(=O)NC(=O)/C(=C/c3cnc(SC)nc3)C2=O)cc1 | - | 28µM | 8.9µM | ? | ? | .
Cn1c(O)c(/C=N/NC(=O)c2ccncc2)c(=O)[nH]c1=S | - | - | . | 79.4µM | - | -
CN1C2CCC1/C(=C/c1ccccn1)C(=O)/C2=C\c1ccccn1 | - | ? | ? | 79µM | - | -
CN(C)C(=S)SC(=S)N(C)C | . | 11µM | 2.5µM | . | . | .
Cc1cc(C)cc(C(=O)OC2CC3CCC(C2)N3C)c1 (stereo not drawn) | . | - | ? | . | . | .
CC(C)Oc1cc(-n2nc(C(C)(C)C)oc2=O)c(Cl)cc1Cl | . | - | . | . | . | .
CN1CC[C@@]2(c3cccc(O)c3)Cc3nc4ccccc4cc3C[C@H]2C1 | . | 79.4µM | . | . | . | .
COCc1cc(C)c(C#N)c(=S)[nH]1 | ? | 10µM | . | 7.9µM | ? | -
O=c1[nH]c(=S)[nH]c(O)c1N=Nc1cc2c(cc1[N+](=O)[O-])OCO2 | - | - | 50µM | - | - | -
CCCCn1c(O)c(C=NCCCN(CC)CC)c(=O)[nH]c1=O | - | - | - | - | . | -
N[C@H](CCP(=O)(O)O)C(=O)O | . | - | . | . | . | .
c1ccc(-c2nc(N3CCOCC3)s[n+]2-c2ccccc2)cc1 | ? | 7.94µM | 1.12µM | 17.8µM | - | -
COc1ccc(C(=O)Nc2nnc(S(=O)(=O)N(CC(C)C)c3ccc(C)cc3)s2)cc1OC | - | . | - | - | - | .
Cc1ccc(N2C(=O)NC(=O)/C(=C/c3ccoc3)C2=O)cc1 | 10µM | 25µM | . | 10µM | 7.9µM | .
COC(=O)C1=C(c2cc3ccccc3o2)C[C@@H]2CC[C@H]1N2C(=O)NC(C)C | - | . | . | 40µM | . | .
CCC(CC)N1CCN(Cc2nc3ccccc3c(=O)n2-c2ccc(F)cc2)CC1 | - | - | - | - | - | -
CC(C)CC(N)C1(c2ccc(Cl)cc2)CCC1 (stereo not drawn) | . | - | . | . | . | .
CCOC(=O)C1(CCc2ccccc2)CCN(C2CCSCC2)CC1 | - | 79µM | . | - | - | -
C=CCn1c(CSc2ccccc2[N+](=O)[O-])n[nH]c1=S | ? | ? | 1.26µM | 8.91µM | 39.8µM | .
Cc1ccc(N2C(=O)NC(=O)/C(=C\c3cccn3C(C)(C)C)C2=O)cc1 | - | - | ? | - | - | -
C=CCN1C(=O)NC(=O)/C(=C/c2ccc(N(C)C)c(Br)c2)C1=O | - | 50µM | 16µM | - | - | -
CCCCn1nc(C)c(C(=O)O)c1Cl | - | - | - | - | - | .
CC(C)(O)C(Cl)(Cl)Cl | . | - | ? | . | . | .
O=[As]O[As]=O (stereo not drawn) | . | - | - | . | . | .
CNCCc1c[nH]c2ccccc12 | - | - | 28µM | - | - | -
NC(Cn1ccc(=O)[nH]c1=O)C(=O)O (stereo not drawn) | . | . | -[12.7 µM] | . | . | .
Cc1ccc(NC(=O)OC(C)CNC(=O)Oc2cccc(C)c2)cc1 (stereo not drawn) | - | - | - | - | ? | -
COc1ccc(CCNCc2ccc(Br)cc2)cc1OC | ? | - | - | 20µM | 50µM | .
N=C1/C(=C\c2ccc(OC(=O)c3ccccc3Cl)cc2)C(=O)N=C2SC(N3CCOCC3)=NN12 | - | - | - | 50µM | 45µM | .

Bioassay records from PubChem.
